Screens from PubChem BioAssay.
In the library only some 1.8% were active in any assay of this set; here they are far more common.
INS-1E GSIS act: primary screen for activators of insulin secretion dependent on glucose, INS-1E cells, GLuc reporter luminescence; activation, % at 16.6 µM; 370,000 compounds, 0.61% hits; AID 743287; INS-1E GLuc reporter insulin secretion, 2-3 h;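 active = lowest replicate activation of at least 40%, so every replicate reaches that level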
EWS-Fli block: EWS/Fli transcriptional activity inhibition; AID 651661; A673 NR0B1-luciferase reporter, viability-normalised; 350,000 compounds, 0.67% hits; inhibition, % at 12.6 µM;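 active = mean inhibition of at least 50% after viability correction, with every replicate also passing that limit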;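 also: firefly luciferase signal divided by Alamar Blue viability fluorescence both relative to DMSO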
LGR2 inh: blocks bursicon-induced cAMP signaling via Drosophila LGR2; HEK293 LGR2, CRE-luciferase, bursicon-stimulated, 4 h; inhibition, % at 9.99 µM; 380,000 compounds, 0.35% hits;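 active = drop in luminescence signal, shown as inhibition above about 50% in the replicate tests, limit read from the data, passing the limit was not always enough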;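 also: agonist challenge used bursicon conditioned medium at about half maximal strength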
CFTR F508del cor: correctors of CFTR F508del function in bronchial epithelial cells; CFBE cells, YFP halide quenching; stimulated with forskolin plus potentiator P3; % fluorescence drop versus neutral controls; activity (quench increase), % at 7.58 µM; 350,000 compounds, 0.36% hits;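 active = mean added fluorescence quench of at least 8% versus neutral control, with both replicates also reaching 8%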;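 also: cells transiently co-express mutant CFTR-F508del with the halide-sensitive YFP; corrector assay measuring rescue of mutant channel to the surface after 24 h compound exposure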
RAD54 branch: RAD54 (human) branch migration inhibition. RAD54 Holliday junction branch migration, FAM/BHQ fluorescence. inhibition, % at 10.4 µM. 360,000 compounds, 0.14% hits. AID 602329;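 active = mean normalized replicate activity at least 40 and at least half of replicates scoring 40 or more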;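 also: inhibitors cause a drop in the FAM fluorescence signal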
Target sequence (Q92698 whole entry, looked up): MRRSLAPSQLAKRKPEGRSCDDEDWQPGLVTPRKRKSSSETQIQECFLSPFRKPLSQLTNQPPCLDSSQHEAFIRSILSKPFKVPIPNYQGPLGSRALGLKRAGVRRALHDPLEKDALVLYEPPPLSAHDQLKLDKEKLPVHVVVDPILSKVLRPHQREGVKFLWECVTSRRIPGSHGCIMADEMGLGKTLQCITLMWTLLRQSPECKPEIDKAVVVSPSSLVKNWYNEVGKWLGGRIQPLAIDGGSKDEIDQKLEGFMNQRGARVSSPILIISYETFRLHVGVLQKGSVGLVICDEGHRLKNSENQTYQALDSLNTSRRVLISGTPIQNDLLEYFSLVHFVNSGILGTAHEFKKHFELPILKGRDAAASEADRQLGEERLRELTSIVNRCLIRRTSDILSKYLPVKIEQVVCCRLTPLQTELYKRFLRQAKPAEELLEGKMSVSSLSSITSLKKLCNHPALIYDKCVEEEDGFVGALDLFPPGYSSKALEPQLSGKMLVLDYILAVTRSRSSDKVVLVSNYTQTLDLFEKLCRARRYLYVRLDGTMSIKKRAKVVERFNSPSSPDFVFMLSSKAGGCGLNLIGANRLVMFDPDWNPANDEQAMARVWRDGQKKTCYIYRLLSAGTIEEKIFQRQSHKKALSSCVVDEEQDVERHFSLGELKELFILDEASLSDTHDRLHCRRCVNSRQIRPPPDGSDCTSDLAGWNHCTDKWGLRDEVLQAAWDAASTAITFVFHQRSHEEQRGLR
RAD52 inh: blocks human RAD52 DNA annealing; inhibition, % at 18.7 µM; recombinant RAD52 DNA annealing, FRET fluorescence; AID 651710; 360,000 compounds, 0.46% hits;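 active = every replicate showing at least 50% inhibition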
A number is an active result; 0 = inactive; - = no result shown; ! = a repeat was not active.

SMILES	INS-1E GSIS act	EWS-Fli block	LGR2 inh	CFTR F508del cor	RAD54 branch	RAD52 inh
O=C(C[C@@H]1C[C@H]2c3cc(NS(=O)(=O)c4ccc(F)cc4)ccc3O[C@H]2[C@H](CO)O1)NCc1ccc(Oc2ccccc2)cc1	0	59	-	0	0	0
Cc1cccn2c(=O)nc(SCC(=O)N3N=C(c4cccs4)CC3c3ccc(F)cc3)nc12 (centres undefined)	0	0	0	0	-	0
CN(C)C=Nc1ncc2c3ccccc3n(CCN(C)C)c2c1C#N	-	-	-	-	88.1	-
Cc1cc(S(=O)(=O)N2CCN=C2c2ccccc2)ccc1F	0	-	-	-	0	-
C=CCSC1=C(C#N)C(c2ccccc2Cl)C(C(=O)c2cccs2)C(O)(C(F)(F)F)N1 (centres undefined)	-	0	0	0	0	0
O=C(Nc1ccc(C(=O)N2CCCC2)cc1)c1cccc(C(F)(F)F)c1	48	-	0	0	0	0
Cc1ccc(OCCSc2ncccn2)c(C)c1	0	0	0	0	0	0
O=C(CN1C(=O)c2ccccc2S1(=O)=O)c1cccc(Br)c1	0	0	0	0	0	0
CCCN(C)C[C@@H]1OCCCC[C@H](C)Oc2ccc(NC(=O)Nc3ccc(F)cc3)cc2C(=O)N([C@H](C)CO)C[C@@H]1C	0	0	0	0	0	53
C[C@H]1CN([C@@H](C)CO)C(=O)Cc2cc(NC(=O)Nc3ccc(C(F)(F)F)cc3)ccc2O[C@H]1CN(C)S(=O)(=O)c1ccc(F)cc1	0	54	0	0	-	-
COc1ccc(N2CCN(C(=O)c3ccc4c(c3)CCN4S(C)(=O)=O)CC2)cc1	0	0	0	0	0	0
CCOc1ccc(CCN2C(=S)N([C@@H](CC(C)C)CN3CCCC3CN3C(=S)NC[C@@H]3Cc3ccc(O)cc3)C[C@@H]2Cc2ccccc2)cc1 (some centres undefined)	0	0	0	0	0	0
CCC(=O)N1[C@@H]2Cn3c(ccc(-c4ccccc4)c3=O)[C@H]1[C@@H](C(=O)N1CCCCC1)[C@@H]2CO	0	0	0	0	0	0
COc1cccc(C(=O)Nc2cccc3ccccc23)c1OC	0	0	0	0	0	0
O=c1cc(O)c2sc3nc(-c4ccccc4)cc(C(F)(F)F)c3c2[nH]1	0	-	0	-	0	-
C(=C\c1ccc(C2[C@@H]3CN(Cc4cccnc4)C[C@H]2N3)cc1)/c1ccccc1 (some centres undefined)	0	0	0	0	-	70.4!
CC#CCOCC1CNC(=O)O1 (centres undefined)	-	0	-	18	0	0
CCCC(=O)N1CCN(c2ccc(NC(=O)c3ccc([N+](=O)[O-])o3)cc2Cl)CC1	0	71	0	0	-	0
CCCc1cc(NCC2CCCO2)n2c(nc3ccccc32)c1C#N (centres undefined)	57	-	-	-	0	-
C[C@@H]1CCCCO[C@@H](CN(C)Cc2ccccc2)[C@H](C)CN([C@@H](C)CO)C(=O)c2cc(NC(=O)Nc3cccc4ccccc34)ccc2O1	0	0	0	0	0	0
O=S1(=O)c2ccc(Br)cc2N2CC[C@H](C2)N1Cc1ccc(Cl)cc1	0	66	0	0	0	0
COc1ccc(CN(C)C[C@H]2OCCCC[C@H](C)Oc3ccc(NC(=O)Nc4ccc(C(F)(F)F)cc4)cc3C(=O)N([C@@H](C)CO)C[C@@H]2C)cc1	0	71	-	0	0	0
COC(=O)C1=C(C)N(Cc2ccccc2C(F)(F)F)C(=NCc2ccccc2)NC1c1ccc(C(F)(F)F)cc1 (centres undefined)	-	0	0	0	-	0
NCCCCCc1cn([C@@H](CCC(=O)O)C(=O)NCCCCCCCCCCC(=O)N2CCNCC2)nn1	0	0	0	0	0	0
COC(=O)c1cn(C(=O)c2ccc(C)cc2C)c2ccccc12	0	0	0	11	-	0
SMILES	INS-1E GSIS act	EWS-Fli block	LGR2 inh	CFTR F508del cor	RAD54 branch	RAD52 inh
CN(Cc1ccc(C#CCCO)cc1)CC1CCCN(CCc2ccc(Cl)cc2)C1 (centres undefined)	0	0	0	0	0	0
Cc1ccc(Cn2ncc3c(N4CCN(CC#N)CC4)ncnc32)cc1	0	0	0	0	-	0
COC(=O)C1=C(C)N(Cc2ccccc2C(F)(F)F)C(=NCc2cccc(C(F)(F)F)c2)NC1c1ccc(C(F)(F)F)cc1 (centres undefined)	102.5	0	0	0	-	0
Cc1cc(Cl)nc(Cl)c1C(=O)N1CCOCC1	0	0	0	0	0	0
C[C@H](NC(=O)c1nc[nH]c1C(=O)NCc1ccc(CNC(=O)OC(C)(C)C)cc1)C(=O)OC(C)(C)C	0	0	0	0	0	0
Cc1ccn2cc(-c3cc4ccccc4oc3=O)nc2c1	0	67.5	0	0	-	0
Cn1c(=O)c2c(ncn2CCNC2=NCCCCC2)n(C)c1=O	0	0	0	0	-	0
Cc1ccc(S(=O)(=O)NC2CCN(Cc3cccc(OCCO)c3)CC2)cc1	-	0	-	0	0	51.5
COc1ccc(CNC(=O)[C@@H]2CCCN2C(=O)[C@@H]2Cc3ccccc3CN2C(=O)OC(C)(C)C)cc1	0	0	0	0	-	0
c1nc(CCO[C@H]2CCCCO2)cc2cc3c(cc12)OCO3	0	75	91	0	0	0
C=CCc1c(C)nc(SC)nc1Nc1ccc(C(C)=O)cc1	0	-	0	-	0	-
O=c1cc(-c2cccnc2)oc2c1ccc1ccccc12	0	0	0	0	60.2	0
CCCCc1ccc(NC(=S)NCCc2ccc(F)cc2)cc1	46	0	0	0	0	0
Cc1ccc2c(C)c(C(=O)NCC3CCOCC3)oc2c1C	0	0	0	0	0	0
Cc1ccc(S(=O)(=O)N2CCCCC2)cc1NC(=O)c1ccc2c(=O)n3c(nc2c1)CCCCC3	0	0	66.9	-	-	0
CCOC1=C2CN(S(=O)(=O)c3ccc(C)cc3)CC[C@@H]2N(S(=O)(=O)c2ccc(C)cc2)[C@H](c2ccccc2)C1	0	0	0	12.0	0	0
COC(=O)c1ccc(-c2nc(-c3cccs3)no2)cc1	0	58	84	0	0	0
COc1ccc(OC)c(COC(=O)c2cc([N+](=O)[O-])ccc2N2CCOCC2)c1	0	64.6	0	0	0	0
N#Cc1cc(-c2ccccc2)nc(Oc2ccc(Cl)cc2)n1	0	-	0	-	-	-
COc1cccc(NC(=O)CN(C)C(=O)c2c(-c3ccccc3)noc2C)c1	0	-	0	0	0	0
O=C(Nc1nccs1)c1ccc2sc([C@H]3C[C@H](O)[C@@H](CO)O3)nc2c1	0	0	0	0	0	0
CCCC#Cc1ccc([C@@H]2[C@@H](CO)N(C(=O)CN3CCOCC3)[C@H]2C#N)cc1	0	0	0	0	0	0
Cn1c(=O)c(N)c2c3c(c(Br)ccc31)C(=O)c1ccccc1-2	0	0	0	11.4	0	0
CC(/C=N/NC(=O)CCn1nnc2ccccc21)=C\c1ccccc1	0	0	0	0	-	0
C[C@@H]1CN([C@@H](C)CO)S(=O)(=O)c2ccc(C#Cc3ccc(F)cc3)cc2O[C@H]1CN(C)C	0	0	0	-	0	0
CC[C@H]1OC(=O)[C@H](C)[C@@H](O[C@H]2C[C@@](C)(OC)[C@@H](O)[C@H](C)O2)[C@H](C)[C@@H](O[C@@H]2O[C@H](C)C[C@H](N(C)C)[C@H]2O)[C@](C)(O)C[C@@H](C)C(=O)[C@H](C)[C@@H](O)[C@]1(C)O	-	0	-	9.0	0	0
O=C(Nc1ccc(CN2CCOCC2)cc1)c1cc2ccccn2n1	0	56	78	0	0	0
CCCn1c(C2CC(=O)N(c3cc(OC)ccc3OC)C2)nc2ccccc21 (centres undefined)	-	0	0	0	0	0
